Assay results taken from PubChem BioAssay AID1259240 (Keith Lab, Institute of Cancer Science, University of …, 2017).
Calls of active or inactive are those of the source. No stated cut-off is given here; in the data, active means fold change mostly below about -2 (no sharp cut-off); inactive means mostly above about -1.8.

Assay: TERT promoter activity modulators, primary screen, cell-based, luciferase reporter, human (AID 1259240)
Settings: A2780 TERT promoter luciferase reporter, 16 h; at 20 µM, fold versus average of vehicle-only wells

SMILES | fold change | outcome
Cc1ccc(S(=O)(=O)NCCOc2nc(N(C)C)nc(N3CCOCC3)n2)cc1 | -1.03 (inactive) | –
COc1cc(Cl)cc(OC)c1NC(=O)Nc1ccc2snnc2c1 | -1.47 (inactive) | –
COc1ccc(OC)c(S(=O)(=O)c2cc3cc(OC)ccc3oc2=O)c1 | -1.77 (inactive) | –
CSc1ccc(/C=c2\sc3nc(-c4ccco4)nn3c2=O)cc1 | -1.12 (inactive) | –
COc1ccc(-c2cc(C(F)(F)F)nc(SCCC(=O)N3CCN4CCCC4C3)n2)cc1 (centres undefined) | -1.73 (inactive) | –
Cc1oc(-c2ccccc2F)nc1CSc1nc2ccncc2[nH]1 | -1.15 (inactive) | –
Cn1c(C(=O)N2CCC(C(=O)NCCc3c[nH]c4ccccc34)CC2)cc2sccc21 | -1.05 (inactive) | –
Cc1cc(C(=O)N2CCN(Cc3ccc4c(c3)OCO4)CC2)on1 | 1.36 (inactive) | –
CN1CCN(C(=O)C2CCN(c3ccc(N4CCOCC4)nn3)CC2)CC1 | -1.4 (inactive) | –
COc1cc2c(cc1OC)C(c1ccc(C)c(Br)c1)CC(=O)N2 (centres undefined) | -1.04 (inactive) | –
Cn1c(=O)c2c(SCC(=O)Nc3ccc([N+](=O)[O-])cc3)nc(-c3ccc(F)cc3)nc2n(C)c1=O | 1.08 (inactive) | –
COc1ccc(C2CC(c3cccs3)=NN2C(=O)CSc2ncnc3ccccc23)cc1 (centres undefined) | 1.14 (inactive) | –
CS(=O)(=O)N1N=C(c2cccs2)CC1c1ccccc1F (centres undefined) | -1.2 (inactive) | –
CCCN(CCC)C(=O)Cn1c(=O)oc2cc(S(=O)(=O)N3CC(C)CC(C)C3)ccc21 (centres undefined) | 1.03 (inactive) | –
COc1ccccc1-c1c(C)nn2c(N(C)CCC#N)cc(C)nc12 | -1.5 (inactive) | –
C=CCn1c(Oc2ccccc2Cl)nc2c1c(=O)n(C)c(=O)n2C | -2.84 (active) | –
CCOC(=O)c1c(C)n(C)c2ccc(OCC(O)Cn3nc(C)cc3C)cc12 (centres undefined) | -2.1 (active) | –
Cn1c(SCC(=O)NCc2ccco2)nnc1-c1c[nH]c2ccccc12 | – | inactive
Nc1nc(SCC(=O)NCCCN2CCOCC2)nc2sc3c(c12)CCC3 | -1.53 (inactive) | –
COc1ccc(-c2nc(CSc3nc4ccncc4[nH]3)c(C)o2)cc1 | -1.53 (inactive) | –

SMILES | fold change | outcome
Cc1ccc(NC(=O)CSc2nc3c(c(=O)[nH]2)CCC3)cc1F | – | inactive
COc1ccc(-c2nc(CSc3nc4c(c(=O)[nH]3)CCC4)c(C)o2)cc1 | – | inactive
CCCCNC(=O)c1ccc(CNc2c(NC3CCCC3)c(=O)c2=O)cc1 | 1.11 (inactive) | –
O=C1N=C(N2CCOCC2)S/C1=C1\C(=O)N(Cc2ccccc2)c2ccccc21 | -2.02 (active) | –
CC(=O)c1ccc2c(c1)c1cc(C(C)=O)ccc1n2C | -1.83 (inactive) | –
Cc1cc(C)n2c(NC(C)C)c(-c3ccc(C)o3)nc2n1 | 1.2 (inactive) | –
CC1=C(C(N)=O)C(c2ccc(Br)cc2)n2nc(CCCO)nc2N1 (centres undefined) | – | inactive
FC(F)(F)c1cccc2c1[nH]c1nc3ccccc3nc12 | -1.1 (inactive) | –
COCCNC(=O)CCSc1nc(-c2ccc3c(c2)OCO3)cc(C(F)(F)F)n1 | -1.36 (inactive) | –
Cc1ccc(-c2nnc3c4ccccc4c(C)nn23)cc1S(=O)(=O)NCC1CCCO1 (centres undefined) | 1.3 (inactive) | –
Cc1noc(C(=O)NCC(C)C)c1Cl | -1.74 (inactive) | –
CCOC(=O)N1CCN(c2c(NCCCOC)c(=O)c2=O)CC1 | 1.11 (inactive) | –
O=C(CN1C(=O)c2ccccc2S1(=O)=O)N1CCN(c2cccc(Cl)c2)CC1 | -1.25 (inactive) | –
CN1CCN(CCNC(=O)Cn2ncc3c4ccccc4n(C)c3c2=O)CC1 | -1.16 (inactive) | –
O=C(CC1(O)C(=O)N(CCc2ccccc2)c2ccc(Cl)cc21)c1ccc(F)cc1 (centres undefined) | -1.87 (inactive) | –
COc1ccc2cc(S(=O)(=O)c3ccc(Cl)cc3)c(=O)oc2c1 | -2.33 (active) | –
COc1ccc(/C=C/c2nc3scc(-c4cccs4)c3c(=O)o2)cc1 | -1.6 (inactive) | –
CCNc1nc(NCC)nc(C(=O)OCCO)n1 | 1.24 (inactive) | –
COc1ccc(-c2nc3s/c(=C\c4cc(OC)c(OC)c(OC)c4)c(=O)n3n2)cc1OC | 1.65 (inactive) | –
